In all, about 33,000 sequences were measured (“E-score (-0.5 to 0.5)”: median about -0.053, highest 2% from about 0.37 on). The sample holds the highest values, similar sequences and a random draw of the others, so the mix is not that of the screen.
biological target: Hap1 (UniProt P0CE41); experiment: PBM E-score (8-mer binding enrichment) (E-score (-0.5 to 0.5)); higher = stronger / more preferred TF binding; settings: protein concentration: 200 nM; construct: GST-DNA-binding domain
Procedure: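 Universal 'all 10-mer' protein binding microarrays (Agilent AMADID 015681) probed with GST-tagged S. cerevisiae TFs (full-length or DBD) made by in vitro transcription/translation (PURExpress), about 100-200 nM. Bound TF was detected with fluorescent anti-GST. Each ungapped 8-mer (which stands for itself and its reverse complement) is scored by the PBM enrichment score (E-score), a modified Wilcoxon-Mann-Whitney statistic from -0.5 to +0.5, computed with the Universal PBM Analysis Suite. Scale: above 0.35 generally sequence-specific binding.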

UniProt P0CE41, sequence (P0CE41 whole entry, the tested form may be a part): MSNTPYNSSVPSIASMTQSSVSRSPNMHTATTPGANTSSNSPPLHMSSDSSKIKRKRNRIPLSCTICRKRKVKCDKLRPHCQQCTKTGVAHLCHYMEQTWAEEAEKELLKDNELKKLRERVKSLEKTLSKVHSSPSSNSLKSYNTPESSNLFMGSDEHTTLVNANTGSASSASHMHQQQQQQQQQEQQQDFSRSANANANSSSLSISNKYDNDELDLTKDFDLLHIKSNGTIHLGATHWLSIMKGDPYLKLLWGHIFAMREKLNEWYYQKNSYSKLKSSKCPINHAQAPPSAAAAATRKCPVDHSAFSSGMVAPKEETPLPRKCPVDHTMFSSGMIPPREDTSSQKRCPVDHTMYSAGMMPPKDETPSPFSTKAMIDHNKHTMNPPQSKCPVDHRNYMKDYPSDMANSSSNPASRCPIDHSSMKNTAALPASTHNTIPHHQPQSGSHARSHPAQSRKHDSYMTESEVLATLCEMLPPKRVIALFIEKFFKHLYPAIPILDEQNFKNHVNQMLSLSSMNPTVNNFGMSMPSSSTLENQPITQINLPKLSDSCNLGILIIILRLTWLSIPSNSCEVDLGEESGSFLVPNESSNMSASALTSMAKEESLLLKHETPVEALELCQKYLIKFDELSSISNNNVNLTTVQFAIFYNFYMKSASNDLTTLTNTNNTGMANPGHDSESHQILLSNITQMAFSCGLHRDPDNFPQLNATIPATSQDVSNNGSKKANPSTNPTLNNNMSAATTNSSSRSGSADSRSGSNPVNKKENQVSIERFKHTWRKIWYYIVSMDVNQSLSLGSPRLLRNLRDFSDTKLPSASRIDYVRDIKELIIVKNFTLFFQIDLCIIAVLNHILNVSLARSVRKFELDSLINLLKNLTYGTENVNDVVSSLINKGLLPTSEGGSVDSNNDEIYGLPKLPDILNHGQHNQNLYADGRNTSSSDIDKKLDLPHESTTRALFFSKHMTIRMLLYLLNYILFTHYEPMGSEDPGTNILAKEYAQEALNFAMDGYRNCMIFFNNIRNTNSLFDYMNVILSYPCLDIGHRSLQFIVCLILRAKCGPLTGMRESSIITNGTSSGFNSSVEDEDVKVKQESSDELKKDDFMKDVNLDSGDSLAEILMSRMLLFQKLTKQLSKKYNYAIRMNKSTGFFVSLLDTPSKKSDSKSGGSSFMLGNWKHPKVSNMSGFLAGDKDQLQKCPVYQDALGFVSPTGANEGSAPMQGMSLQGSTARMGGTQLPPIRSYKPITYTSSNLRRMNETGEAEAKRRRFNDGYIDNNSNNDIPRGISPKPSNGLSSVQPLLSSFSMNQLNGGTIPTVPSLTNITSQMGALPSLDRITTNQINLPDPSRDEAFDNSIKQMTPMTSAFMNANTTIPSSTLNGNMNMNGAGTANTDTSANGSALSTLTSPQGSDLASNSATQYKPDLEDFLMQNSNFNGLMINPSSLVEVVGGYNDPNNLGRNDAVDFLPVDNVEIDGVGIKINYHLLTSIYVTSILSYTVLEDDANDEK

Sequence	PBM E-score
AATCGGCA	0.224
AGGAGGAA	-0.218
CAGTGTGC	-0.139
GTCCGGCA	0.35
GCTCCGAC	0.212
CATCGCCG	0.293
AAAACCCT	-0.0696
GCCGGTGA	0.274
AATCCCGT	0.372
GGATACAC	0.132
CACCCGGA	0.364
CCCGCAAC	0.277
CGCATGGC	0.184
CGGCGGTC	0.244
CGCCGGAG	0.399
CACCGGCA	0.201
ATATTTCG	0.235
CAGGTGTA	-0.199
CGTTCGGA	0.412
AATCGGCT	0.314
AACGCGGG	0.267
CCACCTGC	-0.121
GCTCGGAC	0.403
CTGCGAGA	-0.215
CCCCGACC	0.238

Sequence	PBM E-score
ATTGCTCG	0.137
AAGGCCGG	0.408
CCCCGATA	0.44
CATAACCG	0.133
TGAAGGCA	-0.35
AGCGGACT	0.287
GCCGGTCA	0.177
CCGGTCCC	0.323
ACAGGAGA	-0.131
TACCGACA	0.209
CGCGATAC	0.17
CATTCCGA	0.294
CCGGAATC	0.416
GGATCGAC	0.17
AGCAGGAT	-0.0378
TACCCGGA	0.38
GGGCGGAC	0.279
CGTCGGAA	0.306
GCGAGAAA	0.116
CGGAGGTA	0.443
GCGCCGAA	0.359
GAACACGA	-0.0354
AGCGGGAA	0.207
ATGGCTCA	-0.343
CATCTTTC	-0.224

Sequence	PBM E-score
ATCGGCAG	0.315
CGGAGAAC	0.36
ATACCGGA	0.437
ATCGGACC	0.4
CCCAACAG	-0.328
CAGCCGGA	0.33
CCGGAAGA	0.365
CTCCTGGA	-0.254
ATACGTGC	0.0178
AATCCCGC	0.257
CCGGACCA	0.372
TGTCCGAA	0.412
ATAGCCGG	0.397
ACCTGCTG	-0.058
CGACCGAC	0.301
CAACAGAA	-0.227
GCGATAAC	0.322
GACCGAGC	0.375
CGGAGTTA	0.494
GCTTGACA	-0.139
CAGTGTTC	-0.0181
GTCTCCGA	0.332
ACGGAAAT	0.432
ACGTCCGG	0.411
GGGGGGTA	0.047

Sequence	PBM E-score
CTAGCAGA	-0.242
CGGCCTTC	0.301
ATAACCAA	-0.182
CCTGCCGA	0.156
TACTGGGA	-0.0481
CGGAGATA	0.495
AAATCCGT	0.396
ACATCCGT	0.213
CGTTCGTA	0.0644
AGTGAAAA	0.0463
CGGCGTTC	0.235
CGTACCTC	-0.0658
AGGACAGC	-0.0413
AAACTACG	0.118
ATCGGGGG	0.349
CGGGCAAA	0.249
CGCTCACG	0.118
CTCCGAGA	0.376
CGGTATTA	0.412
GCGACGGA	0.258
AGTACTTC	0.153
CGGTTCTA	0.276
CGCGGATA	0.309
GGTACCAA	0.0294
GGCATAAA	0.102

Sequence	PBM E-score
CGGAATTA	0.481
GCCGCACA	-0.0419
AGGTGAAG	-0.184
ACTTCCGG	0.382
CGCGACTA	0.197
CAGCCGAG	0.238
CGGAGCAC	0.196
ACCTCGGA	0.384
CTGCCCGA	0.202
ATCACCGC	0.234
ATGTCCGC	0.374
CTCGGAAA	0.346
ATTCTGGC	-0.0263
AATCCCGG	0.397
AAGGAAGT	0.113
CCCCGAGC	0.351
CGGGATTA	0.454
CCCGAAAC	0.208
AGGAGGTA	-0.044
CTACATGA	-0.187
CCCGGTAC	0.296
TCGGTAAA	0.249
TAGACCCA	-0.194
ACCGCAGT	0.106
GGCGGAAA	0.29

Sequence	PBM E-score
GAGAGATC	-0.0834
AGTTTCCC	-0.0919
GCGATAGA	0.223
GTCCACTA	-0.102
TCGAGAAA	-0.271
CAAACGGA	0.324
AGCCTCCA	-0.219
CTCGGCGA	0.383
ATCGGACG	0.422
ATTCGCCG	0.295
GGGCGTTA	0.147
GTCCGATA	0.463
CCGGCCCA	0.231
AATATCCA	0.0415
CATCCGCA	0.224
ATCCGATA	0.453
ACAGCACT	-0.0793
GCAAGCCA	-0.171
ACGAGCGG	0.161
AACTCGCG	0.0253
GCAACTTA	0.0419
GGGCGATA	0.179
CCCGGACA	0.39
ATGGCCGG	0.315
CGCCATAA	-0.0284

Sequence	PBM E-score
CGCCCGAA	0.294
GCTCTTCC	0.0685
CCTCTTCC	-0.0207
TACGATAA	0.0399
AGTTTCCG	0.39
ACTCGCAA	-0.231
CGGATGTA	0.427
AAATCCCG	0.379
AATCCCTG	-0.18
AACTTTTG	-0.0532
ACCGGCAA	0.272
GTACTGAC	-0.119
CCGTCTGA	-0.0177
ATCCACGC	-0.239
GTTCGGAA	0.312
GCCCTGAA	0.0376
CGTTTGAA	-0.061
AACCCGAG	0.317
TCCCCCGA	0.393
GGCAAGGA	-0.0722
TATTGCGA	0.0517
CCGCGGAA	0.317
GGGGGATA	0.134
AATTCCGA	0.43
CACCTGTA	-0.173

Sequence	PBM E-score
ACACCTTC	0.105
AGGTCCGG	0.396
CCTGAGAA	-0.253
AGGCGGAC	0.288
GACGGACA	0.325
GTGCCGGA	0.406
AGACCTTA	-0.154
AGGGATTA	-0.136
AAGCCTAA	-0.0872
CTCCGAGC	0.386
GAGAATGC	0.0329
CAATCTGA	-0.151
GTCCCCGA	0.269
ACTAAACG	-0.112
ACCGACGT	0.185
AAAGAGCC	-0.12
CAGTTGAG	-0.225
GAGCCGGA	0.379
CACTCGGC	0.374
ACCGGATC	0.296
TACCGGTA	0.441
GAGCGGAA	0.248
ACCAAACT	-0.13
ATATGGAC	-0.0394
GGTCCCCA	0.0281

Sequence	PBM E-score
AATCCCGA	0.409
TCCTGCCA	-0.12
CGGTGTTA	0.465
CGGAGTAC	0.254
TACGGTAA	0.0382
TCCGCCCA	0.209
CCGGCTAA	0.331
AGGCGCCC	-0.0775
ATACTCCG	0.407
GCCCGGAA	0.402
AGTCCGTC	0.325
CGGCCCGA	0.398
TACTCGGA	0.312
AACGGAGC	0.241
GTCATCAC	-0.249
AACGCGAA	0.121
AAGCTCAA	-0.167
CCAGGCCC	-0.0511
ACGATACA	-0.216
AGGCGATA	0.119
AACCCGGC	0.333
CCGCCTTA	-0.0179

Reference: the supplement of paper PMC3334620
